High-throughput results: PubChem BioAssay, several laboratories
Shown are actives, neighbours in structure and some others; about 5.4% of the full set was active somewhere.
JMJD2C inh: inhibitors of human GASC-1 (JMJD2C) demethylase. GST-JMJD2C(1-420) H3K9me3 demethylation, DELFIA europium. inhibition, % at 2.35 µM. Q9H3R0. AID 2099. 330,000 tested, 0.069% active;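 active means more than half of a compound's replicate wells show inhibition beyond 50%, single wells judged on their own value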;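 further: signal counts dimethyl H3K9 product captured on neutravidin plate; 0% = median of DMSO wells and 100% = 0.3 times that DMSO median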
Target sequence (Q9H3R0 1-420 limits assumed): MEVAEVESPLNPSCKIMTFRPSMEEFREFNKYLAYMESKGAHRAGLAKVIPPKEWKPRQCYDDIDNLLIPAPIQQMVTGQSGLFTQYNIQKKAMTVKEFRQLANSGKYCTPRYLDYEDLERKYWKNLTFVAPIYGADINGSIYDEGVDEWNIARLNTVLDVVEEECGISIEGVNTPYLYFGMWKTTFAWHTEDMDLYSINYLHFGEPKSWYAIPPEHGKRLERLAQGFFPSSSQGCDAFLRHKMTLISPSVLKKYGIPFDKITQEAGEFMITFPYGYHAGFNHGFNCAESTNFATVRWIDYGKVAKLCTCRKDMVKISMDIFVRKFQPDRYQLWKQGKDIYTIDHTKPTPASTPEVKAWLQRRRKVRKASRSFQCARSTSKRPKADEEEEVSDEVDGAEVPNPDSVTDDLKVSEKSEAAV
ALR H2O2 inh: blocks human ALR sulfhydryl oxidase activity; 290,000 tested, 3.8% active; purified ALR, DTT oxidation, H2O2 HRP-luminol luminescence; P55789; inhibition, % (concentration not given with the values); AID 485317;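 active means mean replicate inhibition above about 79%, with every replicate also reaching it, limit read from the data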
Target sequence (P55789 whole entry, looked up): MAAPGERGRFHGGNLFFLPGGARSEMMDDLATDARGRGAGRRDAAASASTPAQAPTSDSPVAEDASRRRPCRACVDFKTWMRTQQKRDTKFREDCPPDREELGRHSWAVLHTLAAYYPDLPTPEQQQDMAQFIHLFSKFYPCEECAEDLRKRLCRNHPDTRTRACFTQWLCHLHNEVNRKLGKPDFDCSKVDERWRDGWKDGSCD
M18AAP inhibitor: PfM18AAP enzyme inhibition; recombinant PfM18AAP, H-Glu-NHMec fluorogenic cleavage; inhibition, % at 7.35 µM; 290,000 tested, 1.2% active;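 active means inhibition above the campaign mean inhibition over all tested compounds plus 3 SD, cut at about 28% in these data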;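 further: 0% = plate median of test compound wells and 100% = 2 mM ZnCl2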
Granule exo inh: blocks lytic granule exocytosis | inhibition, % at 10 µM | AID 651702 | TALL-104 LAMP-1 surface exposure, flow cytometry; cells stimulated with thapsigargin and PMA | 360,000 tested, 0.66% active;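 active means inhibition above about 55%, limit read from the data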
beta cell repl: induces beta-cell replication in MIN6 cells. 330,000 tested, 0.29% active. proliferation, % at 10 µM. MIN6 cells proliferation, ATPlite luminescence, 48 h; cells starved in 0.2% serum; 100% = growth in 10% serum. AID 2380;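 active means compounds whose signal lies at least 3.5 SD above the mean of all wells on their plate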;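 further: 0% = DMSO-treated cells in low-serum medium and 100% = 10% serum control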
SMARCA2 activ: increases SMARCA2 function in MMTV reporter cells; MG213 cells, MMTV-luciferase reporter, dexamethasone, overnight; activation, % at 9.1 µM; 370,000 tested, 1% active; AID 652017; in the data active means activation above about 7.8%;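 further: 0% = vehicle wells and 100% = reference activator wells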
Active calls of the source: *; · = no result given.

SMILES | JMJD2C inh | ALR H2O2 inh | M18AAP inhibitor | Granule exo inh | beta cell repl | SMARCA2 activ
COCCNC(=O)C1CCCN(C(=O)c2ccc3sccc3c2)CC1 (configuration not stated) | · | · | · | -3 | · | -1
CCCN1CCCCC(NC(=O)c2cccs2)C1=O (configuration not stated) | · | · | · | · | · | 1
COC(=O)[C@]12CCCCC=C1N(CCC1=CCCCC1)C(=O)[C@H](CC(=O)NCCCCc1ccccc1)C2 | · | · | · | 8 | · | -4
CN(C)/C=C/C(=O)c1ccc(Br)s1 | -9 | 92* | 5 | -4 | 0 | -3
O=C(O)c1ccccc1NC(=O)c1cc(-c2ccccc2)nc2ccccc12 | 18 | 98* | 4 | 3 | -3 | -2
COc1ccccc1N1C(=N)S/C(=C\c2ccc(-c3ccccc3C(=O)O)o2)C1=O | 1 | 98* | -6 | 3 | 0 | 2
O=C(Nc1cc(S(=O)(=O)N2CCCCC2)ccc1O)c1ccccc1NS(=O)(=O)c1ccc(F)c(F)c1 | 3 | 96* | -4 | 0 | 0 | -1
Cc1ccc(-n2c(SCC(=O)Nc3cc(C)on3)nc3c(c2=O)SC(C)C3)cc1 (configuration not stated) | -3 | 91* | -6 | -1 | 3 | -1
CC(C)=CCC/C(C)=C/CNCC(=O)N1c2ccccc2[C@]2(C)C[C@@H]3C(=O)N(C/C=C(\C)CCC=C(C)C)CC(=O)N3[C@H]12 | · | · | · | · | · | -3
Cc1cccc(OCCCC(=O)Nc2ccc(Br)cc2)c1 | 1 | -4 | -4 | 1 | 0 | 2
CCCC1=NN2C(=N)/C(=C\c3ccc(SCc4ccco4)o3)C(=O)N=C2S1 | -41 | 99* | 17 | 2 | -2 | ·
Cc1c(NC(=O)CSc2nc3ccccc3s2)c(=O)n(-c2ccccc2)n1C | -5 | 99* | -9 | 0 | -1 | 0
CN(c1ccc(OCC(=O)OCC(=O)c2c(N)n(C)c(=O)n(C)c2=O)cc1)S(=O)(=O)c1ccc2ccccc2c1 | 9 | -11 | -5 | 69* | -6 | 1
COCCn1c(=O)[nH]c2cc(C(=O)N3CCN(c4ccc(OC)cc4)CC3)ccc2c1=O | 0 | 96* | -2 | -9 | -3 | -4
COC(=O)[C@]12C[C@H](CC(=O)N3CCN(C(=O)c4ccco4)CC3)C(=O)N(Cc3ccco3)C1=C[C@H](COCc1ccccc1)O[C@@H]2C | · | · | · | · | · | 2
CCOC(=O)[C@]12CCCCC/C=C\1N(CCc1ccc(Cl)cc1)C(=O)[C@H]2CC(=O)N1CCSCC1 | · | · | · | · | · | -3
CN(C)c1cccc(/C=C2\CC3(OC(=O)c4cccc(F)c4)CCCN2C3)c1 (configuration not stated) | · | · | · | · | · | 0
S=C(NCCCN1CCOCC1)N1CCN(c2ccccc2)CC1 | -5 | 98* | -5 | 13 | 1 | -1
O=C(N/C(=C/c1cccc(Br)c1)C(=O)N1CCCCC1)c1ccco1 | · | · | · | 19 | · | -6
O=C(N/N=C/c1cccc(O)c1)N/N=C/c1cccc(O)c1 | 9 | 82* | 4 | -3 | -4 | 1
NC(=O)C1CCN(C(=O)CSc2nc3ccccc3s2)CC1 | 9 | 98* | -7 | -2 | -2 | -1
C[C@H](O)[C@@H]1CN2CCc3c([nH]c4ccccc34)[C@@H]2C[C@@H]1N(C)C(=O)Nc1cccc2ccccc12 | · | · | · | 74* | · | -4
COc1cccc(-c2nnc(SCC(=O)N3CCCc4ccccc43)o2)c1 | -7 | 87* | 0 | -1 | 1 | 0
CSCCC(c1nc2ccccc2[nH]1)n1c(=O)c(-c2ccco2)nc2ccccc21 (configuration not stated) | · | · | · | -2 | · | -5
CC(=O)CCc1oc2ccc([N+](=O)[O-])cc2c1-c1ccc(C)o1 | -4 | -11 | -1 | 11 | 0 | -2
SMILES | JMJD2C inh | ALR H2O2 inh | M18AAP inhibitor | Granule exo inh | beta cell repl | SMARCA2 activ
Nn1c(-c2ccco2)n[nH]c1=S | 7 | 1 | 29* | -1 | 1 | -3
COc1ccccc1-n1c(-c2ccco2)n[nH]c1=S | 0 | · | 13 | -11 | 2 | -2
O=C(CN1CCN(c2ccc(O)cc2)CC1)Nc1ccc(S(=O)(=O)N2CCCC2)cc1 | -5 | 88* | · | -2 | -1 | -8
Cc1cc(N/N=C/c2c[nH]c3ccccc23)c2ccccc2n1 | 10 | 49 | 3 | 0 | -2 | -1
Cc1cc(N2CCCN(C)CC2)n2nc(C)nc2n1 | · | · | · | · | · | -6
C/C(CCc1ccc2c(c1)OCO2)=N\NC(=S)NC(C)C | -7 | 85* | -1 | 1 | -1 | 1
CCOC(=O)Cn1nnnc1CN1CCN(c2ccc(OC)cc2)CC1 | 2 | 92* | 7 | 18 | -2 | 1
CCOC(=O)c1c(/N=C/c2cc(OC)cc([N+](=O)[O-])c2O)sc(C)c1C | 2 | 46 | 28* | 6 | 0 | -2
COc1ccc(OC)c(CN2C(=O)CCC2(C)c2nnnn2-c2c(C)cccc2C)c1 (configuration not stated) | · | · | · | 0 | · | -2
CCN1C(=O)/C(=C/c2ccc(N3CCCC3)cc2)NC1=S | 1 | 97* | 4 | -2 | -5 | -2
O=Cc1ccc(Cl)c(Cl)c1 | 6 | 24 | · | 1 | 0 | -3
COCCn1c(SCC(=O)Nc2ccc3[nH]c(=O)[nH]c3c2)nc2ccccc21 | 26 | 91* | · | -1 | 1 | 1
Cc1csc(SCC(=O)Nc2sccc2C(N)=O)n1 | 3 | 95* | -10 | 3 | -3 | 8
Cc1ccc(NC(=O)c2cc([N+](=O)[O-])ccc2N2CCOCC2)cc1S(=O)(=O)N1CCOCC1 | -1 | 3 | -10 | -2 | 3 | -2
O=C(O)CCc1ccc(-c2cccs2)n1CC1CCCO1 (configuration not stated) | -5 | 99* | -3 | -2 | 0 | -2
Cc1ccc(CCC(=O)Nc2ccc(N(C)C)cc2)o1 | 4 | 99* | 3 | 6 | -2 | 5
CCC(=O)N(Cc1ccccc1)c1ccccc1C(=O)Nc1cc(OC)ccc1OC | · | · | · | · | · | 0
Cc1noc(C)c1NC(=O)N(C)C[C@@H]1OCc2cn(nn2)CCCC(=O)N([C@@H](C)CO)C[C@H]1C | · | · | · | · | · | 0
Brc1cccc(CN2CCN(c3ncc(Cc4ccccc4)cn3)CC2)n1 | · | · | · | · | · | -4
COc1cc(C(=O)O)ccc1OC(C)=O | 7 | 0 | -4 | 0 | -4 | -3
CC(C)(C)c1ccc(C(=O)NC(=S)NNC(=O)c2cccs2)cc1 | 9 | 98* | 9 | 0 | · | 7
C/C(=N\O)c1ccc2[nH]ccc2c1 | 3 | 58 | 1 | -2 | -1 | 1
C=CCOC(=O)N[C@H](c1ccccc1)[C@H](C)/C=C/CC(=O)OC | · | · | · | · | · | -4
Nc1c(C(=O)N2CCN(CCc3ccccc3)CC2)cnn1-c1ccccc1 | · | · | · | · | · | -2
C/C(=N\Nc1ccc(Cl)cc1)c1ccncc1 | 1 | 99* | 0 | 6 | -1 | 2
